Hits are enriched below; roughly 3.6% of the tested compounds scored in any of these assays.
GALK inhibitor – inhibits human galactokinase | recombinant GALK, Kinase-Glo ATP luminescence, 1 h | Potency, µM (series often up to 57.5 µM), inactives show at the top dose activity, negative = inhibition, actives largely listed as inhibitors | 44,000 tested, under 10 active | AID 1347072;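 further: plate controls were full GALK reaction for no effect and reaction lacking GALK for full effect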
Target sequence (P51570 whole entry, looked up): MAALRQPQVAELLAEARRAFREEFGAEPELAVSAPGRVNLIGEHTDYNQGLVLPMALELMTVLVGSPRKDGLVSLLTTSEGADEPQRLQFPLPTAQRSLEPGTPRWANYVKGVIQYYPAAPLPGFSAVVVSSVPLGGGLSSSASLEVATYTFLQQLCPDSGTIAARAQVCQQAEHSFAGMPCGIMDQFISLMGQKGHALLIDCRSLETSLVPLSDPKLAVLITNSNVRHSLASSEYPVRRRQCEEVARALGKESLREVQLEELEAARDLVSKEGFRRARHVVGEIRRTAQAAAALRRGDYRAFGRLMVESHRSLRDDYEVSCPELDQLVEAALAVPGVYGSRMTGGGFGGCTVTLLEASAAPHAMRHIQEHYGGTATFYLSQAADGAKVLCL
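Luminescent ATP-depletion readout (Kinase-Glo Plus, 10 min) after 1 h RT reaction of 5 nM GALK, 35 uM ATP, 100 uM galactose, pH 8.0 HEPES buffer. Decreased kinase activity scored as inhibition.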
NTMT1 inhibitor – blocks human N-terminal methyltransferase 1 activity; NTMT1 MTase-Glo SAH luminescence, purified enzyme; Potency, µM (top dose mostly 114 µM), inactives show top-dose activity change, negative = inhibition, hits mostly inhibitors; 2.5% of 59,000 active; Q9BV86;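 further: potency means the concentration at half of the fitted maximal effect; plate controls were DMSO vehicle for no effect and no enzyme for full effect; nearly all actives have a fitted effect of over 65% in size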
Target sequence (Q9BV86 whole entry, looked up): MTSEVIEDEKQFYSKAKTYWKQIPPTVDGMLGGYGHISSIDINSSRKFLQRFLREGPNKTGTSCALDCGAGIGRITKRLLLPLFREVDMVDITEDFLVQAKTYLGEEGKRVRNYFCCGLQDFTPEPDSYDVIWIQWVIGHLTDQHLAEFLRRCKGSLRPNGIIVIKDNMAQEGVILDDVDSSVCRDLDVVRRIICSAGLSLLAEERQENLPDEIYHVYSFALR
GALC G270D up – raises human GALC G270D mutant activity in cells; P54803; 145M-Twi-hGALC-G270D cells (Twitcher mouse brain line with human GALC G270D), HMU-beta-Gal fluorescence, 48 h; Potency, µM (doses to about 57.5 µM), usual class: activators; 0.1% of 45,000 active; AID 1159614; further: potency means the concentration at half of the fitted maximal effect; 0% is about no effect; nearly all actives have a fitted effect of over 65% in size
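Fluorogenic HMU-b-Gal hydrolysis (0.1 mM final, pH 5.2 citrate-phosphate with 1 mg/mL sodium taurocholate; carbonate stop buffer) measures mutant GALC activity after compound treatment of live 145M-Twi Twitcher brain cells stably carrying human GALC-G270D, with wild-type GALC line alongside; activation sought.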
GPR32 ag – GPR32 (DRV1) agonism, beta-arrestin recruitment. O75388. CHO-K1 GPR32 beta-arrestin PathHunter luminescence, 90 min; zero percent set by DMSO-only wells. activation, % at 76.9 µM. 2.5% of 48,000 active. AID 1346428;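 active means activation of at least 60% and not above a set upper limit, about 1 call in 100 departs from these limits; inconclusive means activation of 40% to 60%, or above that upper limit; inactive means activation under 40%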; further: 0% is about no effect
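Agonism was scored as beta-arrestin recruitment to ProLink-fused GPR32 in stably transfected CHO-K1 cells, giving a chemiluminescent beta-Gal signal; compounds were incubated 90 min at 37 °C.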
B2AR arrestin ag – agonists recruiting beta-arrestin to human beta2-adrenergic receptor | HTLA Tango cells, beta-arrestin recruitment, luciferase luminescence, 18 h | 44,000 tested, under 10 active | Potency, µM (series often up to 46.1 µM), usual class: activators | P07550 | AID 1347077;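 further: potency means the concentration at half of the fitted maximal effect; 0% = DMSO and full agonism = EC100 isoproterenol or metaproterenol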
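Tango cell line, 1% FBS DMEM; cpd titration up to 46 microM; 18 hr, 37 degrees C, 5% CO2. Luciferin/ATP substrate mix added, 15 min RT, luminescence. %Activity, CRC fitting, curve-class categorization.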
* hit, by the source's call; i = inactive; ? = inconclusive; / = not tested or not shown; ! = a repeat was not active; [ ] = dose if it differs, or a comment. Unless noted, the call rests on the fitted dose curve; in most records, active means well fitted curve in the direction sought with a large enough effect; inconclusive means small, poorly fitted or top-dose-only effect, or another doubt; inactive means no such curve, though single readings can be large; an effect the other way counts as inactive or inconclusive.

SMILES	GALK inhibitor	NTMT1 inhibitor	GALC G270D up	GPR32 ag	B2AR arrestin ag
COCCCNc1nc(NCc2ccc(C)cc2)c2cnn(C)c2n1	1%	3%	i	69*	i
c1ccc2c(-c3cnn4cc(-c5ccc(N6CCNCC6)cc5)cnc34)ccnc2c1	/	56µM*!	/	/	/
CCC(=O)Nc1ccc2nc(SCCOc3ccc(C)cc3OC)sc2c1	-8%	?	i	93*	i
O=C(NCc1ccc(Cl)cc1)C1CCC(CNS(=O)(=O)c2ccccc2)CC1 (stereo not given)	2%	-24%	i	83*	i
CC1CC(O)CC(C)(C)C1(O)CCO (stereo not given)	/	1%	/	/	/
CCCCC(CC)CNC(=O)CCCCCn1c(=O)[nH]c2ccsc2c1=O (stereo not given)	5%	3%	i	80*	i
COc1cc(Cl)ccc1C(=O)Nc1nc(-c2ccccc2)cs1	/	8%[57.5 µM]	/	/	/
COc1cccc(NC(=O)CSc2nnc(-c3cccc(OC)c3)o2)c1	-7%	6%	i	78*	i
Cc1cc2c(s1)c1cnn(Cc3ccc(C)c(F)c3)c(=O)c1n2C	/	79µM*	/	/	/
O=C(/C=C/c1cn(CC(O)CN2CCCCCC2)c2ccccc12)c1ccc(Br)cc1 (stereo not given)	-2%	?	i	88*	i
COc1ccc(CCNC(=O)Cn2nc(-c3ccc(C)cc3)ccc2=O)cc1OC	/	-5%	/	/	/
Cc1ccc(S(=O)(=O)Nc2ccccc2C(=O)Nc2cccc(-c3ccccc3)c2)cc1	/	-1%	/	/	/
COCOC1CCC(C(=O)Nc2ccc([S+](=O)([O-])Nc3nccs3)cc2)CC1 (stereo not given)	/	15%	/	/	/
Cc1ccc2[nH]c(CSc3nnc(NC(=O)COc4ccccc4)s3)cc(=O)c2c1	-2%	-1%	i	76*	i
C[C@@H]1O[C@@H](O[C@H]2[C@H](O[C@H]3[C@H](O[C@H]4CC[C@@]5(C=O)C(CC[C@]6(C)C5CC=C5C7CC(C)(C)C[C@@H](O)[C@]7(C)CC[C@]56C)C4(C)C)O[C@H](C(=O)O)[C@@H](O)[C@@H]3O)OC[C@@H](O)[C@@H]2O)[C@H](O)[C@H](O)[C@H]1O (stereo not given in full)	/	-3%[12.6 µM]	/	/	/
O=C(O)c1ccc(OCCCOc2ccc(C(=O)O)cc2)cc1	/	-18%[57.5 µM]	i	5	/
Cc1ccc(Cn2c(=O)c3cccnc3n(CC(=O)Nc3cccc(C(F)(F)F)c3)c2=O)cc1	-2%	8%	i	-8	i
Cc1ncc([N+](=O)[O-])n1CC(O)CN1CCOCC1 (stereo not given)	/	-25%[57.5 µM]	/	/	/
O=C(Nc1ccc(Cl)c(Cl)c1)Nc1ccnc(-c2ccncc2)n1	/	-8%	/	/	/
Cn1nc(-c2ccc(N3CCCCC3)c(NC(=O)c3ccc(Cl)cc3)c2)c2ccccc2c1=O	3%	15%	i	0	i
O=C(CN1C(=O)COc2ccc(S(=O)(=O)NC3CCCC3)cc21)Nc1ccc(Cl)cc1	-1%	?	i	104*	i
CC(=O)N1c2ccc(S(=O)(=O)NCC3CCC(C(=O)Nc4cccc(F)c4)CC3)cc2CC1C (stereo not given)	?	5%	i	64*	i
O=C1CCc2ccc(OCCCCN3CCN(c4cccc(Cl)c4Cl)CC3)cc2N1	/	9%	i	90*	/
CC(C)(C)c1ccc(C(=O)Nc2onc3c2CCCC3)cc1	0%	-3%	i	88*	i
CCn1c(=O)c(-c2ccc(-c3cncc(C)n3)cc2Cl)cc2cnc(NCCC3CCN(C)CC3)nc21	/	-11%[12.6 µM]	/	/	/
SMILES	GALK inhibitor	NTMT1 inhibitor	GALC G270D up	GPR32 ag	B2AR arrestin ag
NCc1ccc(OCCCc2sc(-c3ccc4c(c3)/C(=N/Nc3nc5ccccc5s3)CCC4)nc2C(=O)O)cc1	/	40µM*!	/	/	/
CN1CCN(c2ccc(-c3cccc(CN4CCOCC4)c3)cc2NC(=O)c2c[nH]c(=O)cc2C(F)(F)F)CC1	/	6%[29.8 µM]	/	/	/
COc1cccc(C(=O)Nc2cccc(-c3nc4ncccn4c3C)c2)c1	1%	-6%	?	61*	i
COc1ccccc1N1CCN(c2ncnc3c2nc2n3CCCC2)CC1	-1%	?	i	63*	i
CCOC(=O)c1c(NC(=O)c2ccccc2C)sc2c1CCCC2	10%	89µM*	i	-7	i
Cc1ccc(NC(=O)Cn2c(=O)oc3cc(S(=O)(=O)NCc4ccccc4)ccc32)cc1	2%	-2%	i	81*	i
Cc1ccc(CNS(=O)(=O)c2ccc3[nH]c4c(c3c2)CCCC4)cc1	0%	-27%	i	72*	i
Cc1ccc(NC(=O)CCCn2c3ccccc3c(=O)c3cc(C)ccc32)c(Br)c1	-2%	-2%	i	-5	i
Cc1ccc(/C=C/C(=O)Nc2nc(-c3cccs3)ns2)cc1	0%	8%	i	70*	i
O=S(=O)(Nc1ccccc1)c1ccc(NCc2ccc(Br)cc2O)cc1	/	2%	/	/	/
CC(C)S(=O)(=O)NC[C@H](C)c1ccc(-c2ccc(CCNS(C)(=O)=O)cc2)cc1	/	-3%[57.5 µM]	/	/	/
O=C(Nc1ccc(-c2nc3ccccc3[nH]2)cc1)Nc1ccc2occc2c1	/	9%	/	/	/
COc1ccc(NCc2cccn2-c2nnc(N3CCCCC3)s2)cc1OC	4%	-2%	i	84*	i
COc1ccc(OC)c(NC(=O)Cn2c(=O)n(Cc3ccco3)c(=O)c3cc(OC)c(OC)cc32)c1	-7%	-1%	i	20	i
Cc1cc(Br)ccc1NC(=O)C(Cc1ccccc1)NS(=O)(=O)c1ccc(Br)s1 (stereo not given)	1%	1%	i	65*	i
COc1ccc(NC(=O)c2nnn(CC(=O)Nc3ccc(C)c(C)c3)c2N)cc1OC	3%	-16%	i	91*	i
Cc1ccnc(NCc2ccc(O)c3ncccc23)c1	/	-4%	/	/	/
COc1cccc(CNCCSc2nnnn2C)c1OCc1ccc(F)cc1	?	-2%	i	81*	i
CCOc1ccc(NC(=O)NCCN2CCN(c3cc(Cl)ccc3C)CC2)cc1	-6%	-7%	i	73*	i
CC(=O)OC/C(=C/C(=O)O)CC[C@@H]1C(CO)=CC[C@@H]2C(C)(C)CCC[C@@]12C	/	-9%[29.8 µM]	/	/	/
Cc1cnc(-c2ccccc2C2COC2)nc1NCC1CCN(c2cccnc2)CC1	/	-1%	/	/	/
CCCCN(C)C(=O)Cn1nc(-c2ccc(C(C)(C)C)cc2)ccc1=O	/	-1%	/	/	/
Cn1ccc2cc3c(cc21)CCN3C(=O)Nc1cccnc1	/	79µM*!	i	-6	/
CCCN(CCC)CC(O)Cn1cc(/C=C/C(=O)c2ccc(Br)cc2)c2ccccc21 (stereo not given)	6%	-28%	?	7	i
COC(=O)C1(Cc2ccc(O)cc2)OC(=O)C(OC)=C1c1ccc(O)cc1 (stereo not given)	/	10%[29.8 µM]	/	/	/
Cc1ccc(NS(=O)(=O)c2ccc3c(c2)C2C=CCC2C(c2ccc(C(=O)O)cc2)N3)cc1C (stereo not given)	/	25µM*	/	/	/
